In PubChem BioAssay AID2006 (Sanford-Burnham Center for Chemical Genomics, 2009):
In all, about 290,000 compounds went through this assay and about 1,000 (0.34%) were called active. This is one part of a sample in which actives are shown more often than they occur. No stated cut-off is given here; in the data, active means inhibition above about 50% (passing the limit was not always enough); inconclusive means no clear call, values can overlap the other calls.

Target: SUMO-conjugating enzyme UBC9 (Homo sapiens) (UniProt P63279)
Assay: blockers of SAE1/SAE2–UBC9 SUMO transfer – biochemical, HTRF, uHTS, primary screen (AID 2006)
Details: HTRF SUMOylation assay, SAE1/SAE2 + UBC9, in vitro, at 35 µM, stronger effect = higher value

Sequence of SUMO-conjugating enzyme UBC9 (Homo sapiens) (P63279 whole entry, looked up): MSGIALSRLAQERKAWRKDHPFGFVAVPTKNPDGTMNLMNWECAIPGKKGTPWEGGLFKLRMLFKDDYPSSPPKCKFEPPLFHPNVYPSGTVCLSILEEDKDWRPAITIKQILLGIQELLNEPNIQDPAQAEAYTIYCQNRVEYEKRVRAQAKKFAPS

SMILES | inhibition | inhibition (average of repeat tests) [%]
COC(=O)c1ccc(CNC(=O)c2ccc3oc(C(C)C)nc3c2)cc1 | 9.1% (inactive) | –
CC(C)CN(CC(C)C)C(=O)CN1c2cccc3cccc(c23)S1(=O)=O | 14.7% (inactive) | –
COCC(C)OC(=O)c1c(N)n(CCCN2CCOCC2)c2nc3ccccc3nc12 (centres undefined) | 48.2% (inactive) | –
CC(=O)Nc1ccc(S(=O)(=O)Nc2cc(C)cn(Cc3ccc(C)cc3)c2=O)cc1 | 14.3% (inactive) | –
CC1(C(=O)NCCc2c[nH]c3ccccc23)C=CC2(CCCCC2)N1C(=O)c1ccccc1 (centres undefined) | 0.3% (inactive) | –
COc1ccc(C(=O)CC(=O)c2ccc(C)cc2)c(O)c1 | -0.3% (inactive) | –
CCOc1ccc(C2/C(=C(/O)c3ccc4c(c3)CC(C)O4)C(=O)C(=O)N2CCCn2ccnc2)cc1 (centres undefined) | -13.9% (inactive) | –
O=C(CCCN1C(=O)/C(=C/c2ccco2)SC1=S)Nc1ccccc1 | 23.1% (inactive) | –
O=C(CN1CCN(c2ccc(O)cc2)CC1)Nc1cc(S(=O)(=O)N2CCOCC2)ccc1Cl | 25.4% (inactive) | –
O=C1/C(=C/c2coc3ccc(O)cc3c2=O)SC(=S)N1c1ccccc1 | 57% (active) | 34.2
COc1cc(NC(=O)c2cncc(-c3ccc(C#N)cc3)c2)cc(C(=O)Nc2cccc(C(F)(F)F)c2)c1 | 71.3% (active) | 53.1
O=c1[nH]c2c(c(=O)n1Cc1ccccc1)CCC2 | 14.7% (inactive) | –
COc1ccc(CN2C3CCCC2CC(NC(=O)c2cccc(F)c2)C3)cc1 (centres undefined) | 8.9% (inactive) | –
O=C(Nc1ccc(N2CCCC2=O)cc1)c1cncc(Br)c1 | -7.3% (inactive) | –
CCOC(=O)/C(=N\Nc1ccccc1[N+](=O)[O-])c1csc(Nc2ccccc2)n1 | 10.4% (inactive) | –
CC(=O)N1c2ccc(S(=O)(=O)N3CCC(C(=O)NC4CCCC(C)C4C)CC3)cc2CC1C (centres undefined) | -4.4% (inactive) | –
CCC(C)(C)NC(=O)C(c1ccc(OC)cc1)N(C(=O)CCC(=O)Nc1cc(C)on1)c1ccc(OC)cc1OC (centres undefined) | 6% (inactive) | –
COC(=O)COc1ccc2c(c1C)O/C(=C\c1ccco1)C2=O | 16.9% (inactive) | –
CC(=O)N1CCN(CC(=O)Nc2ccc(C)c(F)c2)CC1 | 6% (inactive) | –
Cc1cccc(N=C2NC(=O)/C(=C/c3cn(C)c4ccccc34)S2)c1 | 12.3% (inactive) | –

SMILES | inhibition | inhibition (average of repeat tests) [%]
C=CCc1ccccc1OCC(O)CN1CCN(CCO)CC1 (centres undefined) | 0.7% (inactive) | –
C=CCN(CC=C)S(=O)(=O)c1ccc(C(=O)Nc2nc3c(s2)CCc2ccccc2-3)cc1 | -14.9% (inactive) | –
CC1CCCCC1NC(=O)CSc1nnc(-c2ccncc2)n1CCCN(C)C (centres undefined) | 8.9% (inactive) | –
CC(=O)Nc1cc2ccc(OC(C)=O)cc2oc1=O | 43.7% (inactive) | –
CN1C(=O)/C(=C/c2ccco2)SC1=Nc1cccc(C(=O)O)c1 | 52.8% (active) | –
CC(C)[C@H](NC(=O)N1c2ccccc2NC(=O)[C@@H]1C(C)C)C(=O)N[C@H](C(=O)O)c1ccccc1 | 12.1% (inactive) | –
Cc1nn(C)c(Cl)c1CN1CCC(n2nccc2NC(=O)C2CCCC2)CC1 | 3.6% (inactive) | –
CC(C)NS(=O)(=O)c1ccc(OCC(=O)NC2CCCCCC2)cc1 | 2.1% (inactive) | –
Cc1ccc(S(=O)(=O)c2c(N)n(C)c3nc4ccccc4nc23)cc1 | 18.6% (inactive) | –
O=C(Nc1ccccc1Cl)/C(Cl)=C(\Cl)S(=O)c1ccccc1 (centres undefined) | 57% (active) | –
Cc1cc(C)nc(N/N=C/c2c(CO)cnc(C)c2O)n1 | -3.1% (inactive) | –
O=C(NCc1ccccn1)c1ccc2nc(-c3ccco3)c(-c3ccco3)nc2c1 | 74.1% (active) | –
FC(F)(F)Oc1ccc(-c2cn3cccnc3n2)cc1 | 24.2% (inactive) | –
O=C(O)C1CCCCC1C(=O)N1CCN(S(=O)(=O)c2ccc(F)cc2)CC1 (centres undefined) | 9.5% (inactive) | –
COc1ccc(N(C)C(=O)C2CCN(S(=O)(=O)c3cccc4nsnc34)CC2)cc1 | 11.4% (inactive) | –
N#Cc1ccc(Oc2ccc(C(F)(F)F)cc2NC(=O)c2ccc(F)cc2)cc1 | -26.5% (inactive) | –
Brc1ccccc1C1Nc2cccc3cccc(c23)N1 | 69.7% (active) | –
CSc1nnc(SCc2nc3sc(C(=O)O)c(C)c3c(=O)[nH]2)s1 | 50.2% (active) | 70.2
CCOc1ncccc1C(=O)NCCc1ccc(OC)cc1 | -5.7% (inactive) | –
Cc1ccc(-c2nn(-c3ccccc3)cc2/C=C2\SC(=S)N(CCCCCC(=O)O)C2=O)o1 | 55.1% (active) | 59.6

SMILES | inhibition | inhibition (average of repeat tests) [%]
Cc1cc2nc3c(=O)n(Cc4ccccc4)c(=O)[nH]c3nc2cc1N | 51.4% (active) | –
CCOc1ccc(N(CC(=O)NCCc2ccc(F)cc2)S(=O)(=O)c2ccccc2)cc1 | -1.5% (inactive) | –
O=[N+]([O-])C(=c1ccc2c(c1)N1C3=C(CCCC3)CC3CCCCC31N=2)[N+](=O)[O-] (centres undefined) | 57.5% (active) | –
Cc1cc(C)c(S(=O)(=O)c2ccc(F)cc2C)c(=O)[nH]1 | 14.5% (inactive) | –
COc1ccc(NC(=O)CNC(=O)Cn2ccc3ccccc3c2=O)c(OC)c1 | 7.3% (inactive) | –
O=C(N/N=C/c1cccc(OCc2ccccc2)c1)c1ccc(Br)o1 | 4.8% (inactive) | –
COc1ccc(CNC(=O)c2ccc(Br)s2)cc1OC | 0.1% (inactive) | –
O=S(=O)(c1ccc(Br)c2ccccc12)N1CCOCC1 | 2.6% (inactive) | –
CCc1nn(CCCC(=O)NCc2ccc(C)cc2)c(=O)c2cc3occc3n12 | -4.3% (inactive) | –
O=C(Nc1ccccc1N1CCCC1)c1ccc2ccccc2c1 | 1.5% (inactive) | –
O=C(CC1NCCc2ccccc21)Nc1cccc(Cl)c1 (centres undefined) | -5.3% (inactive) | –
Cc1ccc2nc(-c3ccncc3)cc(C(=O)Nc3ccc4c(c3)OCCO4)c2c1 | 23.4% (inactive) | –
COc1ccc(OC)c(NC(=O)Cc2cccs2)c1 | 8% (inactive) | –
O=C(/C=C/c1ccc(Cl)cc1)NCCCn1ccnc1 | 12.9% (inactive) | –
Cn1c(-c2ccco2)nc2cc3ccccc3cc21 | 44.7% (inactive) | –
CCOC(=O)N1CC=C2C(C#N)=C(N)C(C#N)(C#N)[C@H](c3cccs3)[C@H]2C1 | -13.8% (inactive) | –
CC(C)=CCCC(C)CN1CCC(n2nccc2NC(=O)c2ccccc2)CC1 (centres undefined) | 7% (inactive) | –
CCc1nc2cccnc2n1-c1ccc(C(=O)O)cc1 | 10.1% (inactive) | –
O=C1Nc2cc(C(=O)N3CCC(N4CCCCC4)CC3)ccc2S/C1=C\c1ccccc1 | 10.8% (inactive) | –
O=C(N/C(=C/c1ccc(Cl)cc1)C(=O)N1CCCCC1)c1ccco1 | 22% (inactive) | –
